Data published in PubChem BioAssay (NCI).
This is part of a sample that, as a whole, favours compounds with a hit. Of some 83,000 tested, about 20% had one in any assay.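 In brief: 96-well plates, 48 h treatment, single concentration, percent growth endpoint.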 Calls of active or inactive are those of the source. Rule for the calls: active = growth percent below 10; inactive = the rest.

Key:
Experiment in all cases: NCI-60 one-dose screen, 48 h (100 = growth as untreated, 0 = no growth, -100 = all killed)
Details in all cases: 10 µM unless noted
NCI-H23 lung = test system: NCI-H23 lung
NCI-H226 lung = test system: NCI-H226 lung
NCI-H322M lung = test system: NCI-H322M lung
HOP-62 NSCLC = test system: HOP-62 NSCLC
NCI-H460 lung = test system: NCI-H460 lung
HOP-92 NSCLC = test system: HOP-92 NSCLC
NCI-H522 lung = test system: NCI-H522 lung
A549/ATCC NSCLC = test system: A549/ATCC NSCLC
786-0 renal = test system: 786-0 renal
COLO 205 colon = test system: COLO 205 colon
DU-145 prostate = test system: DU-145 prostate
K-562 leukemia = test system: K-562 leukemia
MALME-3M melanoma = test system: MALME-3M melanoma
MDA-MB-231 breast = test system: MDA-MB-231 breast
RXF 393 renal = test system: RXF 393 renal
SF-268 CNS = test system: SF-268 CNS
SF-295 CNS = test system: SF-295 CNS
SF-539 CNS = test system: SF-539 CNS
UACC-257 melanoma = test system: UACC-257 melanoma
M14 melanoma = test system: M14 melanoma

Measured: growth

C=CC(=O)N1CCC[C@H](n2c(=O)n(-c3ccc(Oc4ccccc4)cc3)c3c(N)ncnc32)C1
inactive: NCI-H23 lung 92.7% | NCI-H226 lung 79.1% | NCI-H322M lung 19.3% | HOP-62 NSCLC 82.8% | NCI-H460 lung 96.2% | HOP-92 NSCLC 85.7% | NCI-H522 lung 11.3% | A549/ATCC NSCLC 58.3% | 786-0 renal 85.3% | COLO 205 colon 93.1% | DU-145 prostate 62.4% | K-562 leukemia 66.7% | MALME-3M melanoma 98.2% | MDA-MB-231 breast 99.6% | RXF 393 renal 84.8% | SF-268 CNS 71.6% | SF-295 CNS 98.4% | SF-539 CNS 104% | UACC-257 melanoma 62.9% | M14 melanoma 84.1%

COc1cc2cc(NCc3ccc(F)cc3)nc(C)c2cc1OC
active: SF-539 CNS -4.69%
inactive: NCI-H23 lung 26.5% | NCI-H226 lung 48.5% | NCI-H322M lung 52.5% | HOP-62 NSCLC 54.7% | NCI-H460 lung 26.4% | HOP-92 NSCLC 25.3% | NCI-H522 lung 59.9% | A549/ATCC NSCLC 47.9% | 786-0 renal 32.2% | COLO 205 colon 34.2% | DU-145 prostate 58.1% | K-562 leukemia 11.7% | MALME-3M melanoma 87.7% | MDA-MB-231 breast 45.9% | RXF 393 renal 59.7% | SF-268 CNS 50.7% | SF-295 CNS 40.7% | UACC-257 melanoma 88.8% | M14 melanoma 32.2%

C=CC(=O)N1CCC[C@@H](n2nc(-c3ccc(Oc4ccccc4)cc3)c3c(N)ncnc32)C1
inactive: NCI-H23 lung 95.3% | NCI-H226 lung 45% | HOP-62 NSCLC 73.1% | NCI-H460 lung 90% | HOP-92 NSCLC 28.3% | A549/ATCC NSCLC 46.6% | 786-0 renal 30.4% | COLO 205 colon 61.3% | DU-145 prostate 47.9% | MALME-3M melanoma 86.8% | MDA-MB-231 breast 56.4% | RXF 393 renal 11% | SF-268 CNS 42% | SF-295 CNS 60.7% | SF-539 CNS 32.9% | UACC-257 melanoma 26.4% | M14 melanoma 41.9%
active: NCI-H322M lung -1.22% | NCI-H522 lung 1.41% | K-562 leukemia 8.51%

CC[C@@H]1C(=O)N(C)c2cnc(Nc3ccc(C(=O)NC4CCC(N5CCN(CC6CC6)CC5)CC4)cc3OC)nc2N1C(C)C (stereo not given in full)
inactive: NCI-H226 lung 49.7% | NCI-H322M lung 23.3% | HOP-92 NSCLC 20.7% | DU-145 prostate 14.6% | SF-268 CNS 11.2%
active: NCI-H23 lung -1.19% | HOP-62 NSCLC -29.7% | NCI-H460 lung 1.14% | NCI-H522 lung -52.8% | A549/ATCC NSCLC -6.16% | 786-0 renal -80.2% | COLO 205 colon -61.9% | K-562 leukemia -6.16% | MALME-3M melanoma -80.6% | MDA-MB-231 breast 5.19% | RXF 393 renal -30.4% | SF-295 CNS -36.2% | SF-539 CNS -85.7% | UACC-257 melanoma -67.3% | M14 melanoma -57.7%
